Legend:
Test in all cases: DAPPL (digital affinity profiling via proximity ligation, sequencing); 10 mM Tris-HCl pH 7.5, 50 mM NaCl, 1 mM DTT, 4% glycerol, room temperature, 30 min; GST-TFs on glutathione beads, 16-mer random dsDNA library, 0.1% formaldehyde crosslink after washing; high values mean tight binding
FLI1 = target: T1, FLI1 (Homo sapiens, UniProt Q01543 1-452); details: protein: recombinant; tags: N-terminal GST; dsDNA, one strand shown
T1 sequence: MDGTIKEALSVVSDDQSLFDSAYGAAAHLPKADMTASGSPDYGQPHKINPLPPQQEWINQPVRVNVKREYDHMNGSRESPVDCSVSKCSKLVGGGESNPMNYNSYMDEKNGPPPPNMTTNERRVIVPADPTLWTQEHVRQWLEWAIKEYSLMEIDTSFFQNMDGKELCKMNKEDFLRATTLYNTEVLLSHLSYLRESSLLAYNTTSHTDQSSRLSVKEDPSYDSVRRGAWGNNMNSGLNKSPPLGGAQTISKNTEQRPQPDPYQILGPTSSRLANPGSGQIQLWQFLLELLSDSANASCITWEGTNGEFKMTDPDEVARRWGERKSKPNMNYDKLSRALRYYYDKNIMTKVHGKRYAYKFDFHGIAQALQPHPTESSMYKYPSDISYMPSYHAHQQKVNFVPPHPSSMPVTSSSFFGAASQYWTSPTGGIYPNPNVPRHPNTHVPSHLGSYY
Procedure, shortened: (§1)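 Binding signal is each hexamer's read frequency for a factor divided by its frequency in the tag-only sample. The factors were GST-fused human transcription factors from yeast, captured on glutathione beads, DNA-barcoded and pooled with that sample. Pools were incubated with 200 nmole of a random double-stranded 16-mer DNA library in Tris/NaCl/DTT/glycerol buffer at room temperature for 30 min, then washed, crosslinked with 0.1% formaldehyde, proximity-ligated with BsaI/T4 ligase (1 h, 37 °C), PCR-amplified and sequenced on an Illumina NextSeq500.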

ELK1 = target: T2, ELK1 (Homo sapiens, UniProt P19419 1-428); details: protein: recombinant; tags: N-terminal GST; dsDNA, one strand shown
T2 sequence: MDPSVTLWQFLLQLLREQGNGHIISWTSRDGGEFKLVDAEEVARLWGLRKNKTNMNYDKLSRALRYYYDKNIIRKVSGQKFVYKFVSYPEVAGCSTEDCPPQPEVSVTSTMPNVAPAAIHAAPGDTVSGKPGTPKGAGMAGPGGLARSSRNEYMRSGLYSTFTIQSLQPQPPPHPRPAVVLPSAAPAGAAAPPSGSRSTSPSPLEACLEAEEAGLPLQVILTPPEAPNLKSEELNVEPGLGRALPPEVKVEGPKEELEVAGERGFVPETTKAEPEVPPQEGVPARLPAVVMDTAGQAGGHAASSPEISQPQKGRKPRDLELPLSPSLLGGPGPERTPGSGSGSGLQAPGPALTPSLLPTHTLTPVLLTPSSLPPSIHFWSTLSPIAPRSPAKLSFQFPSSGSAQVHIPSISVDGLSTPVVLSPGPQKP
Procedure, shortened: as §1

GABPA = target: T3, GABPA (Homo sapiens, UniProt Q06546 1-454); details: protein: recombinant; tags: N-terminal GST; dsDNA, one strand shown
T3 sequence: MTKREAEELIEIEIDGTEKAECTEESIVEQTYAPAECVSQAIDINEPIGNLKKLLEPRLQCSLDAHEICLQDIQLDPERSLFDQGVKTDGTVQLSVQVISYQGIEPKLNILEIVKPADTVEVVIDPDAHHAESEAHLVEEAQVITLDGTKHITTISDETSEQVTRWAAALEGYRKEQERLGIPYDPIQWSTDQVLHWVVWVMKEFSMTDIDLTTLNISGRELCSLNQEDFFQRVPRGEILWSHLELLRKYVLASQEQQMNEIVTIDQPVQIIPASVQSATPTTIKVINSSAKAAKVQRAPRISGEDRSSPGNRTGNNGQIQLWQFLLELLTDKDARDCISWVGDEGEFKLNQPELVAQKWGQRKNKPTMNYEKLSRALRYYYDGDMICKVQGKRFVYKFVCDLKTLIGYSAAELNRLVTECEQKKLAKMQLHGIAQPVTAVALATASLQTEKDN
Procedure, shortened: as §1

ERG = target: T4, ERG (Homo sapiens, UniProt P11308 1-479); details: protein: recombinant; tags: N-terminal GST; dsDNA, one strand shown
T4 sequence: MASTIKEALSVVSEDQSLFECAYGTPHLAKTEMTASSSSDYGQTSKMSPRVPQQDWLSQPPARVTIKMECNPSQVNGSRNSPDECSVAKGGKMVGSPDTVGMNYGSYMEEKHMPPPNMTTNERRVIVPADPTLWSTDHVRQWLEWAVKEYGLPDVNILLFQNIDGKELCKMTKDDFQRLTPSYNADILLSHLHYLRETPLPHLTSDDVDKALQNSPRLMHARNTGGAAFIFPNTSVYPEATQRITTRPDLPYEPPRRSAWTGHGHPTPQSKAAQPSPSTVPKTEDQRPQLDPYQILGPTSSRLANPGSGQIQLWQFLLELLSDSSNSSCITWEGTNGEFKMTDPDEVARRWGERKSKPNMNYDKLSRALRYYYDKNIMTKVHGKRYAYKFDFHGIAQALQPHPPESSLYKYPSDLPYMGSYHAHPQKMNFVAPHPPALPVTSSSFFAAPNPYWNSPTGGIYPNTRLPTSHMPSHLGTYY
Procedure, shortened: as §1

ELF1 = ELF1 (Homo sapiens, UniProt P32519 1-619); details: protein: recombinant; tags: N-terminal GST; dsDNA, one strand shown
Chain of ELF1 (P32519 whole entry): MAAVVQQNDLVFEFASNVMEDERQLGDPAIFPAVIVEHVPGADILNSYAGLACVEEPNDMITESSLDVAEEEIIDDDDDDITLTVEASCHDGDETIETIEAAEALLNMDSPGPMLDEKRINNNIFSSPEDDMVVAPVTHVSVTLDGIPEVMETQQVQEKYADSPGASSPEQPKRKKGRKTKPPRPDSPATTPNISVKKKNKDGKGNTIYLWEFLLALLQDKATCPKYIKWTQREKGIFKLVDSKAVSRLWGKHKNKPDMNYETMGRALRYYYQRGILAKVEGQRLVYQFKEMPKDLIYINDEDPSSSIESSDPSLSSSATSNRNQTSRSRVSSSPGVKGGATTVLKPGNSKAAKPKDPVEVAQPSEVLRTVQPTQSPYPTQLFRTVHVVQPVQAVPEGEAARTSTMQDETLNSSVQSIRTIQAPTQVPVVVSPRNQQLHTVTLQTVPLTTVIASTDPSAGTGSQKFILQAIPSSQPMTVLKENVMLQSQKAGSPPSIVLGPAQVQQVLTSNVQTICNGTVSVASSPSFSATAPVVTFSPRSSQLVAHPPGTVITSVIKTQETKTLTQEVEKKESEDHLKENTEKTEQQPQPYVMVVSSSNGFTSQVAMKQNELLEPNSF
Procedure, shortened: as §1

EHF = target: T5, EHF (Homo sapiens, UniProt Q9NZC4 1-300); details: protein: recombinant; tags: N-terminal GST; dsDNA, one strand shown
T5 sequence: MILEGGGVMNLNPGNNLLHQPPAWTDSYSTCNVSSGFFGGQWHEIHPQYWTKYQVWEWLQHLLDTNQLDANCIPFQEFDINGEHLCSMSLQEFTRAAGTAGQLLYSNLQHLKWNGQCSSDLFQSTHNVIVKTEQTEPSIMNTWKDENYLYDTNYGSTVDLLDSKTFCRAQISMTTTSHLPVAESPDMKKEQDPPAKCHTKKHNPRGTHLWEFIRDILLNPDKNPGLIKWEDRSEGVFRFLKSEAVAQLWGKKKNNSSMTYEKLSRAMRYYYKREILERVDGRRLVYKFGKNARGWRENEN
Procedure, shortened: as §1

SPI1 = SPI1 (Homo sapiens, UniProt P17947 1-270); details: protein: recombinant; tags: N-terminal GST; dsDNA, one strand shown
Procedure, shortened: as §1

SPIB = SPIB (Homo sapiens, UniProt Q01892 1-262); details: protein: recombinant; tags: N-terminal GST; dsDNA, one strand shown
Chain of SPIB (Q01892 whole entry): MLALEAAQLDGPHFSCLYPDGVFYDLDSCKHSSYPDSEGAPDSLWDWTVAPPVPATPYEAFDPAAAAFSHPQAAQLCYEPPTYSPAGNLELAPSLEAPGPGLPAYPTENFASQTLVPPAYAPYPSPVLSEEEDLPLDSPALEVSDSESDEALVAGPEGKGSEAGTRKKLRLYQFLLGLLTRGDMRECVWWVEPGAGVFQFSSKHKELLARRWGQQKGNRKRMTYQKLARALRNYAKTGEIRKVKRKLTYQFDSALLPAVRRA
Procedure, shortened: as §1

ELK3 = target: T6, ELK3 (Homo sapiens, UniProt P41970 1-407); details: protein: recombinant; tags: N-terminal GST; dsDNA, one strand shown
T6 sequence: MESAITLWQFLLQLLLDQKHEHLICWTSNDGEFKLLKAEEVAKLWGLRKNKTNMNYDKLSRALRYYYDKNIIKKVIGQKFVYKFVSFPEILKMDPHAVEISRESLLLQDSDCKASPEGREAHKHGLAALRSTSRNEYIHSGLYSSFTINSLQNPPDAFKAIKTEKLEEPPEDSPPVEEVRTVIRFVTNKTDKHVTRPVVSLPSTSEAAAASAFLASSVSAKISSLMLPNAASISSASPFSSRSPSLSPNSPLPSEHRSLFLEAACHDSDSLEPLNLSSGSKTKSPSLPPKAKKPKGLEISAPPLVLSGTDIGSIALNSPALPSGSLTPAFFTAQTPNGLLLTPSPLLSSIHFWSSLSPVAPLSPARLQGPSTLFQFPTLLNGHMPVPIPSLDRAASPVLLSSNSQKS
Procedure, shortened: as §1

FEV = target: T7, FEV (Homo sapiens, UniProt Q99581 1-238); details: protein: recombinant; tags: N-terminal GST; dsDNA, one strand shown
T7 sequence: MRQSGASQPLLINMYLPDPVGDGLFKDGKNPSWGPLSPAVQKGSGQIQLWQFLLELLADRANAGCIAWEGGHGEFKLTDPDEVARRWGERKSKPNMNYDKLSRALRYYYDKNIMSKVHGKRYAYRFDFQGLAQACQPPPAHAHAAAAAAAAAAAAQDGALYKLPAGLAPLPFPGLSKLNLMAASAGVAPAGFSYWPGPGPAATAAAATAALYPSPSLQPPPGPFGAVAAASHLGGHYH
Procedure, shortened: as §1

ETV5 = ETV5 (Homo sapiens, UniProt P41161 1-510); details: protein: recombinant; tags: N-terminal GST; dsDNA, one strand shown
Chain of ETV5 (P41161 whole entry): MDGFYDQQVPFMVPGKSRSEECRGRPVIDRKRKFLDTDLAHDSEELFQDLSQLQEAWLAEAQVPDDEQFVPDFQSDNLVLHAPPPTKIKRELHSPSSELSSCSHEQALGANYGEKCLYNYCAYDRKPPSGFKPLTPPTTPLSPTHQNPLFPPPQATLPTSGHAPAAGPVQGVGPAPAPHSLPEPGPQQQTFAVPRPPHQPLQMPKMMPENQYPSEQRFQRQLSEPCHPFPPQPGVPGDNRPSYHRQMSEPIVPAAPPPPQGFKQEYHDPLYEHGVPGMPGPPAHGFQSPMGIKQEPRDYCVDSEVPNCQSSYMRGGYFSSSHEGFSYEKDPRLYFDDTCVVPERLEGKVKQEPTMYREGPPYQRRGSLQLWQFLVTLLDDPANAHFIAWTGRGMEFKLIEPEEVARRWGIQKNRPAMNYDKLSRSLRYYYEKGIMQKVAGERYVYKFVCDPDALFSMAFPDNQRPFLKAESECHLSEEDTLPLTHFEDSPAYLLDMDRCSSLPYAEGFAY
Procedure, shortened: as §1

HSF1 = HSF1 (Homo sapiens, UniProt Q00613 1-529); details: protein: recombinant; tags: N-terminal GST; chain copies: 3; dsDNA, one strand shown
Chain of HSF1 (Q00613 whole entry): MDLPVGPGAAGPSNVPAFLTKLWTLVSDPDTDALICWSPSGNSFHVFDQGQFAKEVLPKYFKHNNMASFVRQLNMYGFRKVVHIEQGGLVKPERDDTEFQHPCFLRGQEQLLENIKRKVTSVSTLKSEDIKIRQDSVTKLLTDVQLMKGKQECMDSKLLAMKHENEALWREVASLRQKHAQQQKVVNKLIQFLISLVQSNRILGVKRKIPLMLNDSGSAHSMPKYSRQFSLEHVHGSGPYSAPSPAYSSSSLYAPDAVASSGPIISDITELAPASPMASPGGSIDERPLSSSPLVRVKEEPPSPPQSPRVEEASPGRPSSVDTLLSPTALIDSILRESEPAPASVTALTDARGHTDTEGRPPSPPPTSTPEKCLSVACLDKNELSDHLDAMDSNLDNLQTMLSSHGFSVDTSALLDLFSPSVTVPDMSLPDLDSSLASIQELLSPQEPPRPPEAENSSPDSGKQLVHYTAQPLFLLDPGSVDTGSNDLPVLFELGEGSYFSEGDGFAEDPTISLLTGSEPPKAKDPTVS
Procedure, shortened: as §1

SPIC = target: T8, SPIC (Homo sapiens, UniProt Q8N5J4 1-248); details: protein: recombinant; tags: N-terminal GST; dsDNA, one strand shown
T8 sequence: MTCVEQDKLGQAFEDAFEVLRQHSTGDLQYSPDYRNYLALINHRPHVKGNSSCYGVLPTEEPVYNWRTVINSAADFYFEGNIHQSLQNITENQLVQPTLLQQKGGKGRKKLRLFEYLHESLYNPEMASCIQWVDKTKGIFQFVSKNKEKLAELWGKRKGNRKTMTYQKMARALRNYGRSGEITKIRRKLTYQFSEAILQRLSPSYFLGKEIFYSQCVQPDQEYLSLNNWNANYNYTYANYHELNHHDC
Procedure, shortened: as §1

ELF4 = ELF4 (Homo sapiens, UniProt Q99607 1-663); details: protein: recombinant; tags: N-terminal GST; dsDNA, one strand shown
Chain of ELF4 (Q99607 whole entry): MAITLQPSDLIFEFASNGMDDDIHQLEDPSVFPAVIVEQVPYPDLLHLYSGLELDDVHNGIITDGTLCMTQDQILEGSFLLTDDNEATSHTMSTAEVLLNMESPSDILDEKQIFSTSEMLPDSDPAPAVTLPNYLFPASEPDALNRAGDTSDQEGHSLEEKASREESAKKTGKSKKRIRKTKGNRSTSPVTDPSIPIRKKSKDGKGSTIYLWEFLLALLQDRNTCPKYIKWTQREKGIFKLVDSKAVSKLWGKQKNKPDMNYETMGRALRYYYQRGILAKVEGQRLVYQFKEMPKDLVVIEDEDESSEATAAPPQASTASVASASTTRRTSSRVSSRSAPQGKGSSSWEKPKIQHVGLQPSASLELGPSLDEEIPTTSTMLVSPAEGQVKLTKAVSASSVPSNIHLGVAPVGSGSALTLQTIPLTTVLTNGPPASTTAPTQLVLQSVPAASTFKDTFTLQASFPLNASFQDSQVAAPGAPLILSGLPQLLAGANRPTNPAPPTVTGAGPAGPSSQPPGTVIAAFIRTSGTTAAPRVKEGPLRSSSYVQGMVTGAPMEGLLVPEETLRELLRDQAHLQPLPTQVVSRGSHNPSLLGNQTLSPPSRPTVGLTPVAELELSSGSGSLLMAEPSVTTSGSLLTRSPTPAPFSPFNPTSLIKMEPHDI
Procedure, shortened: as §1

ELK4 = target: T9, ELK4 (Homo sapiens, UniProt P28324-2 1-405); details: protein: recombinant; tags: N-terminal GST; dsDNA, one strand shown
T9 sequence: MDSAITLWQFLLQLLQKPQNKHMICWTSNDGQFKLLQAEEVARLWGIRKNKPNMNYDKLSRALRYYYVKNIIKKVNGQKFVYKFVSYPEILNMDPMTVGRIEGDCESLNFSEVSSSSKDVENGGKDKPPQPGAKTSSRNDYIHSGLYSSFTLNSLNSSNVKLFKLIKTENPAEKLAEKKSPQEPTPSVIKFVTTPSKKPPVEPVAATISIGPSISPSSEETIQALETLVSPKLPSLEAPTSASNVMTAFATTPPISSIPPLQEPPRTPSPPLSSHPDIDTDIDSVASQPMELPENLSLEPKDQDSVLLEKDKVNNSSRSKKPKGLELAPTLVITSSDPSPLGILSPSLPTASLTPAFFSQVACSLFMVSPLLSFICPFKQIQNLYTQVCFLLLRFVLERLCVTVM
Procedure, shortened: as §1

ETV2 = target: T10, ETV2 (Homo sapiens, UniProt O00321 1-342); details: protein: recombinant; tags: N-terminal GST; dsDNA, one strand shown
T10 sequence: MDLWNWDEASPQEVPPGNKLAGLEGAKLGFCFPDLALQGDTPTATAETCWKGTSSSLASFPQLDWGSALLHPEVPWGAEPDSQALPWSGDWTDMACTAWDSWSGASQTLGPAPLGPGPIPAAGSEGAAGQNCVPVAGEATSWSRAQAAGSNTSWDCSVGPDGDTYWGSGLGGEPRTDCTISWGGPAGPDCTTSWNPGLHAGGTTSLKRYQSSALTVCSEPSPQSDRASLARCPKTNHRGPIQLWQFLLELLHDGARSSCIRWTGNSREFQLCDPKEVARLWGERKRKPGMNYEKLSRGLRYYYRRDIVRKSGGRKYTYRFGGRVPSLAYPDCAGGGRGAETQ
Procedure, shortened: as §1

ELF3 = target: T11, ELF3 (Homo sapiens, UniProt P78545 1-371); details: protein: recombinant; tags: N-terminal GST; dsDNA, one strand shown
T11 sequence: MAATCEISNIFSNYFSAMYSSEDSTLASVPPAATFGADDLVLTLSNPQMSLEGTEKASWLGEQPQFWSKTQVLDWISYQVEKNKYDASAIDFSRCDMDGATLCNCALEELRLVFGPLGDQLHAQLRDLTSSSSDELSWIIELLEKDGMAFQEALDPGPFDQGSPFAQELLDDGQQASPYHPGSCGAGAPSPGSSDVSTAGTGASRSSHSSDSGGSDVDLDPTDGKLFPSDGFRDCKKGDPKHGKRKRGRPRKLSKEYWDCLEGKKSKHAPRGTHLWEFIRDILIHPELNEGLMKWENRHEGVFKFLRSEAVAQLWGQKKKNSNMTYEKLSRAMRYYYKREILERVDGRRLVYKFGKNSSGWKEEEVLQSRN
Procedure, shortened: as §1

CRX = CRX (Homo sapiens, UniProt O43186 1-299); details: protein: recombinant; tags: N-terminal GST; dsDNA, one strand shown
Chain of CRX (O43186 whole entry): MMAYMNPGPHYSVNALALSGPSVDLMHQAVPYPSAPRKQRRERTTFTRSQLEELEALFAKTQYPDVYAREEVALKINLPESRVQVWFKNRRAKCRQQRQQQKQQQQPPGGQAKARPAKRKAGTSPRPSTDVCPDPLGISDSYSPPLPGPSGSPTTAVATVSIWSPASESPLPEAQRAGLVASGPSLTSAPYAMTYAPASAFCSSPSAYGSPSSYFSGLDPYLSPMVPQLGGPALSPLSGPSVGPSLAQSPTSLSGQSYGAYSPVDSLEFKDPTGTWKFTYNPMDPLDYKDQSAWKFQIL
Procedure, shortened: as §1

ETV1 = ETV1 (Homo sapiens, UniProt P50549 1-477); details: protein: recombinant; tags: N-terminal GST; dsDNA, one strand shown
Chain of ETV1 (P50549 whole entry): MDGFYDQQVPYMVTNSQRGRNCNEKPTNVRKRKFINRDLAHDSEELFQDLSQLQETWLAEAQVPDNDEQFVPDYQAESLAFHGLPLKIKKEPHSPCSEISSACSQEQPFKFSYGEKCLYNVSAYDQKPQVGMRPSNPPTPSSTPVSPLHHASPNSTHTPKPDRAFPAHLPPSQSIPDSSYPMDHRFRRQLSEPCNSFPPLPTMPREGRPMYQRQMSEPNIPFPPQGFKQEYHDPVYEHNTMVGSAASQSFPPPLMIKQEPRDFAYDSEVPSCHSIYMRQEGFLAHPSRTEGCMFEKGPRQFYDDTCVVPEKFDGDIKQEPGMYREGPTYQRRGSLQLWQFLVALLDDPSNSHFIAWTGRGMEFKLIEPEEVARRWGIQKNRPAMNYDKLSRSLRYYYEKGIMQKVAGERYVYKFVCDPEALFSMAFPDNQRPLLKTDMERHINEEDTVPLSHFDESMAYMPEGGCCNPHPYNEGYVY
Procedure, shortened: as §1

## TCTTTT
FLI1
  binding signal: 1.46 fold enrichment (6-mer frequency, TF over GST control)
ELK1
  binding signal: 1.38 fold enrichment (6-mer frequency, TF over GST control)
GABPA
  binding signal: 1.45 fold enrichment (6-mer frequency, TF over GST control)
ERG
  binding signal: 1.36 fold enrichment (6-mer frequency, TF over GST control)
ELF1
  binding signal: 1.47 fold enrichment (6-mer frequency, TF over GST control)
EHF
  binding signal: 1.53 fold enrichment (6-mer frequency, TF over GST control)
SPI1
  binding signal: 2.09 fold enrichment (6-mer frequency, TF over GST control)
SPIB
  binding signal: 1.61 fold enrichment (6-mer frequency, TF over GST control)
ELK3
  binding signal: 1.51 fold enrichment (6-mer frequency, TF over GST control)
FEV
  binding signal: 1.44 fold enrichment (6-mer frequency, TF over GST control)
ETV5
  binding signal: 1.4 fold enrichment (6-mer frequency, TF over GST control)
HSF1
  binding signal: 1.66 fold enrichment (6-mer frequency, TF over GST control)
SPIC
  binding signal: 1.55 fold enrichment (6-mer frequency, TF over GST control)
ELF4
  binding signal: 1.54 fold enrichment (6-mer frequency, TF over GST control)
ELK4
  binding signal: 1.22 fold enrichment (6-mer frequency, TF over GST control)
ETV2
  binding signal: 1.42 fold enrichment (6-mer frequency, TF over GST control)
ELF3
  binding signal: 1.41 fold enrichment (6-mer frequency, TF over GST control)
CRX
  binding signal: 1.59 fold enrichment (6-mer frequency, TF over GST control)
ETV1
  binding signal: 1.47 fold enrichment (6-mer frequency, TF over GST control)

Reference: paper PMC7862700, “An all-to-all approach to the identification of sequence-specific readers for epigenetic DNA modifications on cytosine”
